Assay results reported in publication PMC13494018.
Values without a mark were called inactive. No rule for the calls is given here.

B1: d8r1_design_ppi_59_dldesign_0_cycle1_af2pred (protein)
chain: MSELSEKLIEAAIAAHRAAAELAALGAPAEAAAHRAKAAKLFGEARKLIQEGDEEKAKKALEEAEALAAAAAAAAKKARAAAAAA
B2: d8r1_design_ppi_1045_dldesign_0_cycle0_af2pred (protein)
chain: SADTKEGADLFTKAAEQLLKVGEELLKKGKETGDEKLIKEALKYFEAAAAYAEAAATLAAKADAAAAAKAKELKEKAKKAAEEAKKAL
B3: d8r1_design_ppi_1335_dldesign_0_cycle0_af2pred (protein)
chain: EAAAAATIEAAAKAAAEFTGLPVEEVLALAALAAADPAAARALRERLGEEDPLRAAAADVMLTVVAQAKRELA
B4: d8r1_design_ppi_477_dldesign_0_cycle1_af2pred (protein)
chain: SAEDVKRAAAGLKAAAKAYAALAAENKEVKEAAKELEKAAKLLLEDPEKGREKAAEESLKLNQLVIKAAD
B5: d8r1_design_ppi_645_dldesign_0_cycle1_af2pred (protein)
chain: KIEKAKELLKKAKELLKEAKANPETAIEKAKAALADLSEAASLAAEAAKDPETKEEAEKLLAEAKKLGLEATQLLMKQSSLEEK
B6: d8r1_design_ppi_560_dldesign_0_cycle0_af2pred (protein)
chain: SAEEEEEKLREEAEKAVAEAKATAAAFKAQAATATPEKAAALNAAVAALAGLIKIAEDPEARRGASRAAKSVIAHAKRVLAA
B7: d8r1_design_ppi_623_dldesign_0_cycle0_af2pred (protein)
chain: SAAAAAAAAAAKAALAAAKKKAEEAVKLTPEEAAKVLGEIAAAATAALAAATDAADRAALRAAAAEVFSTGAKNLAKAAKKAEE
B8: d8r1_design_ppi_701_dldesign_0_cycle1_af2pred (protein)
chain: EERRRRGEELLLEALALIGAAARDPAAAPAAVAALRAAAALVPELAPELERAAALVEAGLAAAKEAAAIVGSLALKMAS
B9: d8r1_design_ppi_508_dldesign_0_cycle0_af2pred (protein)
chain: AGEEALEKAIKEVKELISEAAKALQESREKGIEKAKEGAKRAEKLKKEAAKEPLAERIGRVLESAKGFLEKLKEALEES
B10: d8r1_design_ppi_891_dldesign_0_cycle0_af2pred (protein)
chain: SAVREEAERKAEEVAELAKKDPEKGLEAMKAYLEELVAAGHREAALYAAARAASLMFSDPSTLETAIAVSRYAAELAA
B11: d8r1_design_ppi_310_dldesign_0_cycle1_af2pred (protein)
chain: ALAAALNSVAALAKLAAELLETDPAAGKQLAKNVAVALAKLGLTEEAARLKAATPEELKAVAKEAAAAAKAAAAALA
B12: d8r1_design_ppi_14_dldesign_0_cycle1_af2pred (protein)
chain: AAAVAAAIEAAMRAAMPSDPAKAAELAALIAAKGLAGAKEAARKAMELFREDPELGKQAFAGVDAARAILAAA
B13: d8r1_design_ppi_895_dldesign_0_cycle1_af2pred (protein)
chain: MTPEAKSAFAAAQSLADAIKLGAKEGLLTPETRAALVEKLRAAAAEAAALDPAIAPQAAALAADAEAAAA
B14: d8r1_design_ppi_457_dldesign_0_cycle1_af2pred (protein)
chain: AAAKAAAAAEAEALIAKAEAVVKAIKDFTALAAASTPEDGAAALRAAENLKTTAVDLATQAAALAKALGRPDLATRATAVAQAAKDAM
B15: d8r1_design_ppi_360_dldesign_0_cycle1_af2pred (protein)
chain: SEAYEKAVEEAAERVAALIKAAVAAGATPAEAWAAAAKKIEEERKKLKEKFGEEQAEEGARRITARAAKALLRAMAAREE
B16: d8r1_design_ppi_271_dldesign_0_cycle0_af2pred (protein)
chain: AAAELAATIAAAAAAAAADGPRGLALLAGAILRAFPSLSAETLAEIIRLAAADPAAAAEAIAALAAAHPEAAPALAAALRAALAELA
B17: d8r1_design_ppi_584_dldesign_0_cycle0_af2pred (protein)
chain: AAARAAEAAALKAKAKEIAAEAFSYAALSSRDEEAKKEADKKIEELKKLAKEAKAKGLEEAAKFAEDFAEGAETLKKVVEEA
B18: d8r1_design_ppi_41_dldesign_0_cycle0_af2pred (protein)
chain: RGEEVLERVKESASRAMSLAAKDPSLSEKVLEALALASEAGRAIKTEGVEKGEELAKKAEELTKEIEEEAK
B19: d8r1_design_ppi_661_dldesign_0_cycle1_af2pred (protein)
chain: AAADAAAAAAAATAGANAVAAAQLALELNPKSAIDLAEAAIAHFKKLAATGSPAVAAQANAAIAALEAVKAQAKKKLAAE
B20: d8r1_design_ppi_295_dldesign_0_cycle0_af2pred (protein)
chain: SLKEKAEKHLELAQKYAEKAGKLRGVKIEVKGANLEELKALRKEFGAWADEAAKAGDKETAIEATRAAAHLGEAIDLLEEL
B21: d8r1_design_ppi_20_dldesign_0_cycle1_af2pred (protein)
chain: KEEKAEKMKKEAEKYVERAKADAAKLAGSPQAATAAKLAASAEKSAELMKKALEEGDFGLAEVFLAAAKAAAEQLAKMAAA
B22: d8r1_design_ppi_1238_dldesign_0_cycle0_af2pred (protein)
chain: MEETKKLIEEARKLAEEARRALKEDKERALELLREAANKASKALALADEESEELAEEAKKVLAEISKVAKELAK
B23: d8r1_design_ppi_1314_dldesign_0_cycle0_af2pred (protein)
chain: SSEEEEAKRLAARAARAAARRLEEAAEERAAEDPEAARRAAEEGRRLAEEAEKGNAEEAKRALTEITRLLREVLA
B24: d8r1_design_ppi_1220_dldesign_0_cycle0_af2pred (protein)
chain: KEEEADKLAVEAMRLLGEAAELTKKATTKEQVEAAKKKAEEAKKKAEELLKVDPRKKGLAEALKSAAKKVLEAAEKKEKEL
B25: d8r1_design_ppi_227_dldesign_0_cycle1_af2pred (protein)
chain: GAKAKAKAVLDKAKEKLAEAMKAALDADESKKPEVYKLIAEAAAALAKGIAAYKAAKNEAQLKEAIAWFEKAIAAAEKAIKLAK
B26: d8r1_design_ppi_516_dldesign_0_cycle1_af2pred (protein)
chain: AEEELRRQIEEQGERLEEAAEELRRLAEEARERDPAAGRALEAAAESLRGLVEIAKELDPGSAQGVIQVAERVAERARRLAEEYLAA
B27: d8r1_design_ppi_1305_dldesign_0_cycle1_af2pred (protein)
chain: MEAEKLAKELLEKAKELAALPMGEASKAAAALAKEYAAKNPEVALKAAKIAYEKAVKDPSVSSKVRQLLAAALAEATYELKKKKAAA
B28: d8r1_design_ppi_901_dldesign_0_cycle1_af2pred (protein)
chain: AAAAARADIATLLAFMTKAIAEGDESAANMAANGAIASGAKAGPELAAQAAAEAAAARAAALAAKAAAAA
B29: d8r1_design_ppi_1006_dldesign_0_cycle0_af2pred (protein)
chain: AAAAAAAKAARTKEVIAKMKELISEAMLAKSEGTGVEALKKAAEEAKKLAKEAKAAGDTAAATVANNAAAFLETAAKAEEEAK
B30: d8r1_design_ppi_1162_dldesign_0_cycle1_af2pred (protein)
chain: MSLAEEAALEGQKNSPMLGAVLYGHAKRSDAAVAELLLEAAKGDAATARAQARAAAALLPPEEGARLVTDVTAALEADEKDK
B31: d8r1_design_ppi_1118_dldesign_0_cycle0_af2pred (protein)
chain: SEGSEALARFAKSMAEVAKIKAEEAAKVDAEVAAIFKEAAKLYEEAAKAAKEDVEKGKKLLTEANKKMAEGLAAMKKKKA
B32: d8r1_design_ppi_713_dldesign_0_cycle1_af2pred (protein)
chain: AEFLAQGRAAAAATSPANAAALEAAYAAAKAQEDKMEGMKILLATATTLAAASTPAEAVLIGKAAAYFIADLLS
B33: d8r1_design_ppi_1191_dldesign_0_cycle0_af2pred (protein)
chain: AAAALAAQAAAYTATYNAASAALAVALADPSFSPQSQKNIAQSQVDAATKALEAATAYDPAQAAAWQAALDAAQAQLAAI
B34: d8r1_design_ppi_31_dldesign_0_cycle1_af2pred (protein)
chain: DKYSQMAEVWGMLSEVVARVAAELGPEAAEEAIKRAGEAASAAAKDVEEGEKKAKEVKEWADKQLAAAAA
B35: d8r1_design_ppi_587_dldesign_0_cycle1_af2pred (protein)
chain: MLTPEALNAIAKLGSEAGSLAAKATPEQKAEGRKLGELVAEKMLASSPEEALEIAKKLLEEGKKDLTYAVATATAASRVLRAYLQQLS
B36: d8r1_design_ppi_416_dldesign_0_cycle1_af2pred (protein)
chain: SDESARIKAETLGRISEAMREARRAAEEGDVERAREAAERAREAGREGAEKALELGDESTAESLRSTAEKVAERAERLAEEAAA
B37: d8r1_design_ppi_948_dldesign_0_cycle0_af2pred (protein)
chain: SEEAKKKYEEEKKKLEELRKEAEKLAAADPAAGGAIATLIDNGIAAGDKLYEAGSVESAAKLLESVREKAERLLAELRAAVAA
B38: d8r1_design_ppi_823_dldesign_0_cycle1_af2pred (protein)
chain: SSSEEEIDAKLEAAVAAVKEATALAKAAVAEGPAALPALEAFAAEKTAEFAKLGGVGAAAGAALQAVVDAARAQLA

Biological target: PDL1, Q9NZQ7
Sequence (Q9NZQ7 whole entry): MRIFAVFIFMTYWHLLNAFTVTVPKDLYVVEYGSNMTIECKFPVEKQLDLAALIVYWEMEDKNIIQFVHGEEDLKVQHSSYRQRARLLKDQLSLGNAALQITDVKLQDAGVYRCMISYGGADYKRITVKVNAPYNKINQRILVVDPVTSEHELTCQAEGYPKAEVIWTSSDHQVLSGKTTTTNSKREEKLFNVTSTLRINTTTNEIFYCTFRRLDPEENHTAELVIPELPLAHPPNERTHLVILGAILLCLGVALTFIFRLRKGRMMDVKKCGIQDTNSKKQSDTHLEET

Row | Binder | binding in a display sort
1 | B1 | not found
2 | B2 | not found
3 | B3 | not found
4 | B4 | not found
5 | B5 | not found
6 | B6 | not found
7 | B7 | not found
8 | B8 | not found
9 | B9 | not found
10 | B10 | not found
11 | B11 | not found
12 | B12 | binds (active)
13 | B13 | binds (active)
14 | B14 | not found
15 | B15 | not found
16 | B16 | not found
17 | B17 | not found
18 | B18 | not found
19 | B19 | not found

Row | Binder | binding in a display sort
20 | B20 | not found
21 | B21 | not found
22 | B22 | not found
23 | B23 | not found
24 | B24 | not found
25 | B25 | not found
26 | B26 | not found
27 | B27 | not found
28 | B28 | not found
29 | B29 | not found
30 | B30 | not found
31 | B31 | not found
32 | B32 | not found
33 | B33 | not found
34 | B34 | not found
35 | B35 | not found
36 | B36 | not found
37 | B37 | not found
38 | B38 | not found
